{"source": "PubChem BioAssay AID1224865", "about": "(Sanford-Burnham Center for Chemical Genomics, 2016)", "note": "About 1,100 (0.31%) of roughly 360,000 compounds were called active. No stated cut-off is given here; in the data, active means activity change above about 30% (passing the limit was not always enough); inactive means the rest. The entries come from a sample that favours actives as a whole.", "data": [{"target": "Hepatocyte nuclear factor 4-alpha (Homo sapiens) (UniProt P41235)", "sequence (P41235 whole entry, looked up)": "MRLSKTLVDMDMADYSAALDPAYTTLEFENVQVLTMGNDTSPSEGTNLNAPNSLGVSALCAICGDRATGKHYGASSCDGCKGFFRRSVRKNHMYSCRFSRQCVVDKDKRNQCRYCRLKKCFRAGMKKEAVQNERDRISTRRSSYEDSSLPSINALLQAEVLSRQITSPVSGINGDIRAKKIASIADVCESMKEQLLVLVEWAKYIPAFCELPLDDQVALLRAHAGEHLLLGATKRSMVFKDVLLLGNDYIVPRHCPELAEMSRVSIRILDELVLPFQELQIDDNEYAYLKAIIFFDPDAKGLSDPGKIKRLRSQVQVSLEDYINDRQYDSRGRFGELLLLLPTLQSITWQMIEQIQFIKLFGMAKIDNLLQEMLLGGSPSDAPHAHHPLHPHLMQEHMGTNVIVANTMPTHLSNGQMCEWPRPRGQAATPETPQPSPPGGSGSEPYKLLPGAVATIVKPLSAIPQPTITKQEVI", "assay": "HNF4-alpha DNA association modulation – biochemical, fluorescence polarization, FITC-DNA, primary screen (AID 1224865)", "settings": "HNF4a-FITC DNA binding, 1 h, at 10 µM, stronger effect = higher value", "values": [{"smiles": "C=Cn1ccnc1P(=S)(c1cc(N(CC)CC)ns1)c1nccn1C=C", "activity change": "-0.17% (inactive)"}, {"smiles": "COc1ccccc1N=Nc1c(O)[nH]c(=S)[nH]c1=O", "activity change": "68.8% (active)"}, {"smiles": "O=C(CCN1CCCCC1)NCC(=O)Nc1ccc(Br)cc1C(=O)c1ccccc1", "activity change": "53% (active)"}, {"smiles": "CN1CCN(C(=S)SCC(=O)Nc2ccc(Cl)cc2C(=O)c2ccccc2)CC1", "activity change": "-2.35% (inactive)"}, {"smiles": "CCN(CC)c1ccc([N+](=O)[O-])c2cccnc12", "activity change": "4.4% (inactive)"}, {"smiles": "COc1ccc(-c2nn(CCC#N)cc2C(=O)Nc2ccc(C(C)=O)cc2)cc1", "activity change": "2.38% (inactive)"}, {"smiles": "O=C1N=c2ccccc2=C/C1=C\\c1c(O)[nH]c(=S)[nH]c1=O", "activity change": "4.26% (inactive)"}, {"smiles": "CC1CC=CCC12C(=O)NC(=S)NC2=O", "note": "(stereo not given)", "activity change": "-0.2% (inactive)"}, {"smiles": "O=C(CN1CCCCC1)Nc1ccc(Br)cc1C(=O)c1ccccc1Cl", "activity change": "-1.1% (inactive)"}, {"smiles": "CCOCCc1c(O)[nH]c(=S)[nH]c1=O", "activity change": "-0.41% (inactive)"}]}]}
